Assay outcomes deposited in PubChem by several laboratories.
Mcl1 Noxa PPI: Mcl-1/Noxa binding inhibitors, primary screen, biochemical, TR-FRET, 1536-well | Induced myeloid leukemia cell differentiation protein Mcl-1 (Homo sapiens), Q07820 | TR-FRET Mcl-1/Noxa peptide binding, 2 h | 220,000 tested, 1.5% active | AID 1022, 2008 | inhibition, % at 21.7 µM;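 active means compounds that cut the protein-peptide binding signal by more than 50% relative to plate controls in a single-dose test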;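 further: His-tagged Mcl-1 with rhodamine Noxa BH3 peptide and terbium anti-His antibody; 0% = Mcl-1 plus Noxa peptide wells and 100% = peptide-only wells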
Target sequence (Q07820 whole entry, looked up): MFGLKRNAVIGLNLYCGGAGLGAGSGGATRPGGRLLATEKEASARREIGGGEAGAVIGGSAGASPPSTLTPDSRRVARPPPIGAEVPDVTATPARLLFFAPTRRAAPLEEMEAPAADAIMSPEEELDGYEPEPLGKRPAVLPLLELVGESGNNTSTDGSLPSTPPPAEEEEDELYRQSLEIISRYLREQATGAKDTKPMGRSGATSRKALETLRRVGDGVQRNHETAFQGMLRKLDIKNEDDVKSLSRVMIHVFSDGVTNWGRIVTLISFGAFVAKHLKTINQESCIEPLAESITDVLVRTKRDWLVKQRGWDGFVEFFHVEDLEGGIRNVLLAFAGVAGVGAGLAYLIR
m-calpain inh: inhibitors of pig calpain II, primary screen, biochemical, fluorogenic peptide substrate, 1536-well. purified calpain II, 30 min. inhibition, % at 16 µM. 220,000 tested, 0.37% active. AID 1236, 2008;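 active means inhibition above about 50%, limit read from the data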
Mcl1-Bid inh: Mcl-1/Bid binding inhibitors, primary screen, biochemical, TR-FRET, 1536-well | Induced myeloid leukemia cell differentiation protein Mcl-1 (Homo sapiens), Q07820 | TR-FRET Mcl-1/Bid-Dy647 peptide binding | inhibition, % at 21.7 µM | 220,000 tested, 0.97% active | AID 1021, 2008;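 active means compounds that cut the binding signal by more than half at the single screening dose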;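 further: His-tagged Mcl-1 with europium anti-His antibody binding Bid BH3 peptide; 0% = Mcl-1 plus peptide wells and 100% = peptide-only wells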
TNF necrop inh: inhibitors of TNF-alpha triggered necroptosis, primary screen, cell-based, Jurkat FADD-/-, single concentration. activation (protection from cell death), % at 10 µM. 220,000 tested, 0.068% active. AID 463075, 2010. Jurkat FADD-/- TNF necroptosis rescue, ATP luminescence, 24 h; 0 = TNF only, 100 = no-TNF cells;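 active means activation, meaning protection from cell death, of at least 50% relative to plate controls; inactive means activation below 50%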;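 further: necroptosis triggered by 40 ng/mL TNF-alpha added together with compound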
L929 necroptosis: inhibitors of zVAD-triggered necroptosis, primary screen, L929 cells; AID 1377, 2008; viability rescue, % at 10 µM; 220,000 tested, 0.38% active; L929 zVAD necroptosis rescue, ATP luminescence, 24 h; with zVAD 60 µM;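 active means activation, scaled between plate controls, above about 75%, limit read from the data; inactive means activation under that limit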;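 further: 0% = zVAD with DMSO and 100% = DMSO alone without zVAD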
Mcl-1 Bim block: inhibitors of Bim peptide binding to Mcl-1, primary screen, biochemical, bead-based flow cytometry, multiplex | Induced myeloid leukemia cell differentiation protein Mcl-1 (Homo sapiens), Q07820 | Bim peptide-Mcl-1 binding | inhibition, % at 10 µM | 190,000 tested, 0.1% active | AID 1009, 2008; in the data active means inhibition above about 40%;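 further: 0% = no compound tracer wells and 100% = peptide blocker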
The depositor's hits bear a star; nt = no result shown. Compounds with a hit are over-represented: about 2.8% of the library has one in this group of screens.

SMILES | Mcl1 Noxa PPI | m-calpain inh | Mcl1-Bid inh | TNF necrop inh | L929 necroptosis | Mcl-1 Bim block
Clc1ccc(-c2nnc(COc3ncnc4sccc34)o2)cc1 | 1 | -19 | -20 | 2 | 1 | -3
COc1ccccc1N1CCN(C2CCN(C(=O)c3cccs3)CC2)CC1 | 8 | -12 | 58* | 2 | 0 | 1
COC(=O)c1c(NC(=O)CN2CCC3(O)CCCCC3C2c2ccc(OC)cc2OC)sc(C)c1C (centres undefined) | 46 | -25 | -47 | 2 | 1 | -5
CCOC(=O)C1CCN(C(=O)CSC2=NCCS2)CC1 | -2 | -20 | -14 | 3 | -2 | 0
Cc1ccnc(NC(c2ccccc2O)c2oc(CO)cc(=O)c2O)c1 (centres undefined) | 70* | -4 | 10 | 1 | 1 | 0
FC(F)(F)C1=CC(c2ccccc2)=NCCN1 | 88* | 3 | -24 | -1 | 0 | -2
CCN(CC)S(=O)(=O)c1cccc2nsnc12 | -10 | -17 | -15 | -2 | -1 | -3
COc1ccc(N2C(=O)C(CC(N)=O)N(NC(=O)c3cccc(OC)c3)C2=S)cc1 (centres undefined) | 7 | -28 | -1 | 0 | 0 | -2
CC(C)c1ccc(NC(=O)Cn2cccc2C2=NC(c3ccccc3)CO2)cc1 (centres undefined) | -3 | 24 | -10 | 4 | 1 | -1
CCOc1ccccc1-n1nnnc1SCC(=O)O | 18 | -19 | -9 | 0 | 0 | nt
O=C(Nc1sc2c(c1C(=O)O)CCC2)c1ccccc1 | 32 | 6 | 72* | 0 | 0 | -1
COc1cccc(/C=C/C(=O)c2ccc(NC3=NCCCS3)cc2)c1 | 57* | -23 | 9 | -10 | -1 | -25
O=[N+]([O-])c1ccc(N=Cc2sc3ccccc3c2O)cc1 | 33 | 17 | 23 | -2 | 1 | -2
COc1ccc(CNC(=O)CN(c2ccccc2)S(=O)(=O)c2ccccc2[N+](=O)[O-])cc1 | 1 | -12 | -12 | 1 | 4 | -6
C#CCOCCOCCOCCNc1nc(N2CCN(C(=O)[C@H]([C@@H](C)CC)n3cc(CCCN=C(N)N)nn3)CC2)nc(N2CCN(C(=O)[C@H]([C@@H](C)CC)n3cc(CCCN=C(N)N)nn3)CC2)n1 | 25 | -7 | 62* | 2 | 3 | 0
O=C(COc1ccc(F)cc1)NN1C(=O)CSC1=S | 10 | 52* | -45 | 0 | -2 | -3
COc1ccc(NC(=O)COC(=O)c2ccc(Cl)c(S(N)(=O)=O)c2)c([N+](=O)[O-])c1 | 53* | 16 | -13 | 0 | 0 | nt
Nc1nnc(CSc2ccc(Cl)cc2)s1 | 16 | 14 | -20 | 23 | 104* | -12
CCC(C)N1CCNCC1 (centres undefined) | 26 | 16 | -4 | 0 | 3 | 4
CN(C)c1ccc(NC(=O)c2sc(SCC(=O)Nc3ccc(Br)cc3)nc2N)cc1 | 34 | -4 | 21 | -2 | 0 | 1
CC1=CN2C(=N)/C(=C/c3ccc([N+](=O)[O-])o3)C(=O)N=C2S1 | 65* | -34 | 6 | -10 | 1 | -3
COc1ccc(CCNC(=O)COC(=O)Cc2cccc3ccccc23)cc1 | 83* | 8 | -5 | 1 | 0 | -6
COc1cccc(/C=C2\N=C(SC)SC2=O)c1OC | 10 | -20 | -15 | -2 | 3 | -2
O=C(Nc1ccc([N+](=O)[O-])cc1)Nc1ccc(OC(F)F)c(Cl)c1 | 52* | 29 | 6 | 1 | 5 | -3
Cc1ccc(/C=N/Nc2ncnc3nc[nH]c23)cc1 | 17 | 3 | -9 | -7 | 71 | nt
SMILES | Mcl1 Noxa PPI | m-calpain inh | Mcl1-Bid inh | TNF necrop inh | L929 necroptosis | Mcl-1 Bim block
COc1ccc(CNc2ccc([N+](=O)[O-])cc2C)cc1 | 10 | 82* | 2 | 1 | 0 | nt
O=C(NC1=NCCCCC1)c1cccc2ccccc12 | -31 | -25 | -16 | 1 | 1 | -2
CCOc1ccc2nc(NC(=O)/C=C/c3ccc4c(c3)OCO4)sc2c1 | 56* | 13 | 60* | 2 | 0 | 0
Cc1csc(SCC(=O)NC(=O)NCCC(C)C)n1 | 15 | 15 | -18 | 22 | 1 | -2
COC(=O)c1ccc2c(c1)NC(=O)C1CCCN21 (centres undefined) | 64* | -63 | -2 | nt | nt | -5
COC(=O)c1c(NC(=S)Nc2ccc(CC(=O)O)cc2)sc(C)c1C | 72* | -43 | -81 | 2 | 1 | -5
CN(C)c1ccc(/C=N/OC(=O)Nc2ccccc2Cl)cc1 | 8 | -5 | -44 | -9 | 2 | 0
COC(=O)CCN(C(=O)c1ccc2c(c1)OCO2)c1ccccn1 | -11 | 2 | -4 | -2 | 0 | -2
Cc1ccc2nsnc2c1S(=O)(=O)NCCc1c(C)[nH]c2ccc(F)cc12 | 8 | 6 | 55* | 0 | 0 | 0
CC(C)(C)C(=O)Nc1cc(NC(=O)C(C)(C)C)cc(C(=O)Nc2cc(C(=O)O)cc(C(=O)O)c2)c1 | 6 | -8 | -5 | 2 | 0 | 0
CCOC(=O)CSc1nnc(-c2ccc(OC)cc2)n1CC | 1 | 12 | -16 | -5 | 0 | 0
Cc1ccc(C(=O)NN2C(=O)C3C4c5ccccc5C(c5ccccc54)C3C2=O)cc1 (centres undefined) | 15 | 22 | 4 | 1 | 0 | -4
CCOC(=O)N1CCC(Nc2ccc(N3C(=O)C4CCCCC4C3=O)cc2[N+](=O)[O-])CC1 (centres undefined) | 12 | 98* | 23 | 1 | 1 | -3
CCO[C@@H]1OC(C(=O)NCc2ccccc2)=C[C@H](c2ccc(Br)cc2)[C@H]1CCCO | 21 | 11 | 46 | 6 | 2 | 1
COC(=O)c1c(NC(=O)c2cnccn2)sc2c1CCC2 | 14 | -18 | 97* | -1 | -1 | 0
CC(=O)c1c(C)[nH]c(C(=O)OCC(=O)NCCc2ccc(F)cc2)c1C | -7 | -37 | -35 | -3 | 1 | 1
CCC(C)NCCOCCOc1ccc(C)cc1Br (centres undefined) | 16 | 10 | 29 | -3 | 0 | 4
CCCCCCn1c2c(c(=N)c3c1CCC3)CCC2 | 12 | -5 | 2 | -13 | 0 | 1
O=C(Nc1ccc(F)cc1)N1CCCN(c2ccc(C(F)(F)F)cn2)CC1 | 31 | 6 | 83* | -2 | 0 | nt
O=S(=O)(Cc1ccccc1)NCC1CCCN(Cc2ccc(F)c(F)c2)C1 (centres undefined) | 8 | 65* | -16 | 2 | -1 | -8
